According to PubChem BioAssay (NCATS):
Records with an inconclusive call do not appear. A number with no mark means an inactive call. The source made the active and inactive calls. The call rests on the fitted dose curve; in most records, active means well fitted inhibition curve with a large enough effect; inconclusive means small, poorly fitted or top-dose-only effect; inactive means flat fitted curve, though single readings scatter.

The compounds below were run on CP238 (assay: qHTS profiling for inhibitors of Plasmodium falciparum proliferation (AID 504749; further: nearly all actives have a fitted effect of over 60% in size;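 on activity, negative = inhibition: 0% = DMSO vehicle and full inhibition = artemisinin control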)). Settings: P. falciparum in erythrocytes, SYBR Green DNA, 72 h; series mostly up to 28.7 µM; activity, negative = inhibition: at the top concentration.
Summary of the method: (§1)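 Readout was DNA-dye fluorescence from lysed cultures, ex 485/em 535 nm. Parasitized red cells had grown 72 h with compound; data scaled between 0.29 uM artemisinin and DMSO wells and corrected using vehicle-only plates.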
Potency means the concentration at half of the fitted maximal effect.

In order of falling “activity, negative = inhibition” value:
1. N[C@H](CC(=O)O)C(=O)O  9.88%
2. O=C(O)COc1ccc(CCNS(=O)(=O)c2ccccc2)s1  9.17%
3. COC(=O)CCC[N+](C)(C)C  8.93%
4. COc1ccc(/C=C/C(=O)O)cc1  7.93%
5. CNC(=O)OCc1cccc(COC(=O)NC)n1  7.6%
6. CC(C)(CO)[C@@H](O)C(=O)NCCC(=O)NCCSSCCNC(=O)CCNC(=O)[C@H](O)C(C)(C)CO  6.77%
7. C[C@H](CCC(=O)O)[C@H]1CC[C@H]2[C@@H]3CC[C@@H]4C[C@H](O)CC[C@]4(C)[C@H]3C[C@H](O)[C@]12C  6.61%
8. CC1CCCCN1CCCOC(=O)c1ccccc1 (stereo not drawn)  6.06%
9. CC(C)(C)c1ccc2c(S(=O)(=O)O)c(C(C)(C)C)ccc2c1  5.81%
10. COc1cc2c(cc1OC)[C@@H](Cc1cc(OC)c(OC)c(OC)c1)[N+](C)(CCCOC(=O)CC/C=C/CCC(=O)OCCC[N+]1(C)CCc3cc(OC)c(OC)cc3[C@H]1Cc1cc(OC)c(OC)c(OC)c1)CC2 (stereo partly drawn)  5.54%
11. Cc1ccc(C(C)(C)c2ccc(C)cc2)cc1  4.45%
12. CC(C)c1nc(N(C)S(C)(=O)=O)nc(-c2ccc(F)cc2)c1/C=C/C(O)CC(O)CC(=O)O (stereo not drawn)  4.34%
13. CCCCCCCCCCCCCCCCCCCCCC(=O)Nc1ccn([C@@H]2O[C@H](CO)[C@@H](O)[C@@H]2O)c(=O)n1  4.06%
14. CO  3.89%
15. NC(=O)[C@H]1O[C@@H](O)[C@H](O)[C@@H](O)[C@@H]1O  3.82%
16. COC(=O)CC[C@H](N)C(=O)O  3.75%
17. C=CCN1CCCC1CNC(=O)c1cc(S(N)(=O)=O)cc(OC)c1OC (stereo not drawn)  3.72%
18. CC/C(=C(/CC)c1ccc(OP(=O)(O)O)cc1)c1ccc(OP(=O)(O)O)cc1  3.37%
19. Nc1ncnc2c1ncn2[C@H]1CC[C@@H](CO)O1  2.51%
20. CC1(O)CCC(C(C)(C)O)CC1 (stereo not drawn)  2.29%
21. OB(O)O  2.28%
22. OC[C@H]1O[C@@H]2O[C@H]3[C@H](O)[C@@H](O)[C@@H](O[C@H]4[C@H](O)[C@@H](O)[C@@H](O[C@H]5[C@H](O)[C@@H](O)[C@@H](O[C@H]6[C@H](O)[C@@H](O)[C@@H](O[C@H]7[C@H](O)[C@@H](O)[C@@H](O[C@H]1[C@H](O)[C@H]2O)O[C@@H]7CO)O[C@@H]6CO)O[C@@H]5CO)O[C@@H]4CO)O[C@@H]3CO  1.93%
23. CC1=CC(=O)NS(=O)(=O)O1  1.85%
24. O=C(/C=C/c1cccc(F)c1)NC1CC1  0.888%
25. COC(=O)c1ccccc1O  0.662%
26. CN1c2c(nc(N)[nH]c2=O)NCC1CNc1ccc(C(=O)NC(CCC(=O)O)C(=O)O)cc1 (stereo not drawn)  0.54%
27. O=C(NCCNCC(O)COc1ccc(O)cc1)N1CCOCC1 (stereo not drawn)  0.502%
28. COC(=O)C(CN)c1c[nH]c2ccc(OC)cc12 (stereo not drawn)  0.0567%
29. CCCCCCCCCCCCOCCCN  -0.551%
30. CCCC(=O)O  -0.909%
31. CC(=O)Nc1c(I)c(C(=O)O)c(I)c(N(C)C(C)=O)c1I  -1.37%
32. CCCCCCCCCCCCCCCCCC[N+](C)(C)CCC[Si](OC)(OC)OC  -2.21%
33. CCOc1ccc(NC(=S)Nc2ccc(OCC)cc2)cc1  -4.2%
34. CCCOC(=O)c1ccccc1O  -4.44%
35. CC/C=C\C/C=C\C/C=C\C/C=C\C/C=C\C/C=C\CCC(=O)O  -6.21%
36. O=S(=O)(O)CCCS(=O)(=O)O  -10.8%
37. CC/C=C\C/C=C\C/C=C\CCCCCCCC(=O)O  -20.2%

In the case of `CCSc1ccc2c(c1)N(CCCN1CCN(C)CC1)c1ccccc1S2`, the “activity, negative = inhibition” value is reported as -0.334% [at 12.8 µM].

In the case of `CC1=CC(=C(c2ccc(N)cc2)c2ccc(N)cc2)C=CC1=N`, the Potency is reported as 3550 nM (active).

What follows are compounds tested on CP247 in the same assay as above. Settings: P. falciparum in erythrocytes, SYBR Green DNA, 72 h; series mostly up to 28.7 µM; activity, negative = inhibition: at the top concentration.
Summary of the method: as §1

In order of falling “activity, negative = inhibition” value:
1. CCCOC(=O)c1ccccc1O  16.2%
2. CCCC(=O)O  14.6%
3. CC/C(=C(/CC)c1ccc(OP(=O)(O)O)cc1)c1ccc(OP(=O)(O)O)cc1  12%
4. COc1cc2c(cc1OC)[C@@H](Cc1cc(OC)c(OC)c(OC)c1)[N+](C)(CCCOC(=O)CC/C=C/CCC(=O)OCCC[N+]1(C)CCc3cc(OC)c(OC)cc3[C@H]1Cc1cc(OC)c(OC)c(OC)c1)CC2 (stereo partly drawn)  10.6%
5. COC(=O)CC[C@H](N)C(=O)O  8.05%
6. NC(=O)[C@H]1O[C@@H](O)[C@H](O)[C@@H](O)[C@@H]1O  6.66%
7. COC(=O)C(CN)c1c[nH]c2ccc(OC)cc12 (stereo not drawn)  6.04%
8. CNC(=O)OCc1cccc(COC(=O)NC)n1  6%
9. CCCCCCCCCCCCOCCCN  5.85%
10. CC1=CC(=O)NS(=O)(=O)O1  5.31%
11. O=C(O)COc1ccc(CCNS(=O)(=O)c2ccccc2)s1  5.22%
12. CC1(O)CCC(C(C)(C)O)CC1 (stereo not drawn)  5.19%
13. CO  5.08%
14. C=CCN1CCCC1CNC(=O)c1cc(S(N)(=O)=O)cc(OC)c1OC (stereo not drawn)  4.96%
15. COc1ccc(/C=C/C(=O)O)cc1  4.8%
16. C[C@H](CCC(=O)O)[C@H]1CC[C@H]2[C@@H]3CC[C@@H]4C[C@H](O)CC[C@]4(C)[C@H]3C[C@H](O)[C@]12C  4.42%
17. CCCCCCCCCCCCCCCCCC[N+](C)(C)CCC[Si](OC)(OC)OC  4.31%
18. COC(=O)CCC[N+](C)(C)C  3.82%
19. CC(C)(C)c1ccc2c(S(=O)(=O)O)c(C(C)(C)C)ccc2c1  3.74%
20. CC(C)(CO)[C@@H](O)C(=O)NCCC(=O)NCCSSCCNC(=O)CCNC(=O)[C@H](O)C(C)(C)CO  3.28%
21. CC(C)c1nc(N(C)S(C)(=O)=O)nc(-c2ccc(F)cc2)c1/C=C/C(O)CC(O)CC(=O)O (stereo not drawn)  2.16%
22. Cc1ccc(C(C)(C)c2ccc(C)cc2)cc1  1.76%
23. COC(=O)c1ccccc1O  0.806%
24. Nc1ncnc2c1ncn2[C@H]1CC[C@@H](CO)O1  0.307%
25. OC[C@H]1O[C@@H]2O[C@H]3[C@H](O)[C@@H](O)[C@@H](O[C@H]4[C@H](O)[C@@H](O)[C@@H](O[C@H]5[C@H](O)[C@@H](O)[C@@H](O[C@H]6[C@H](O)[C@@H](O)[C@@H](O[C@H]7[C@H](O)[C@@H](O)[C@@H](O[C@H]1[C@H](O)[C@H]2O)O[C@@H]7CO)O[C@@H]6CO)O[C@@H]5CO)O[C@@H]4CO)O[C@@H]3CO  0.141%
26. CCOc1ccc(NC(=S)Nc2ccc(OCC)cc2)cc1  -0.0662%
27. CN1c2c(nc(N)[nH]c2=O)NCC1CNc1ccc(C(=O)NC(CCC(=O)O)C(=O)O)cc1 (stereo not drawn)  -0.45%
28. CC(=O)Nc1c(I)c(C(=O)O)c(I)c(N(C)C(C)=O)c1I  -0.828%
29. O=C(NCCNCC(O)COc1ccc(O)cc1)N1CCOCC1 (stereo not drawn)  -1.6%
30. CC1CCCCN1CCCOC(=O)c1ccccc1 (stereo not drawn)  -2.6%
31. N[C@H](CC(=O)O)C(=O)O  -4.69%
32. CCCCCCCCCCCCCCCCCCCCCC(=O)Nc1ccn([C@@H]2O[C@H](CO)[C@@H](O)[C@@H]2O)c(=O)n1  -4.75%
33. O=S(=O)(O)CCCS(=O)(=O)O  -4.82%
34. OB(O)O  -8.9%
35. CC/C=C\C/C=C\C/C=C\C/C=C\C/C=C\C/C=C\CCC(=O)O  -17%
36. CC/C=C\C/C=C\C/C=C\CCCCCCCC(=O)O  -18.2%
37. O=C(/C=C/c1cccc(F)c1)NC1CC1  -22.2%

`CCSc1ccc2c(c1)N(CCCN1CCN(C)CC1)c1ccccc1S2` was tested, and the “activity, negative = inhibition” value was -5.29% [at 12.8 µM].

With `CC1=CC(=C(c2ccc(N)cc2)c2ccc(N)cc2)C=CC1=N` the Potency was 1120 nM (active).
